Measurements taken from the supplement of paper PMC10849652.
Targets with a hit are over-represented here; the source holds about 8,800 in all. About 0.5% of all pairs of compound and target were hits.

Tests used:
Assay in all cases: log2 fold change, soluble protein after heating vs DMSO (PISA); higher = thermal stabilisation; K562 lysate, 10 uM; active = over 0.2 and 3.5 SD of the protein, either way, in both replicates (recomputed)
[1] = compound: NCC(=O)Nc1ccc(-n2nc(C(F)(F)F)cc2-c2ccc3c(ccc4ccccc43)c2)cc1
In short: (§1)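 Pellets of K562 cells were dounce-homogenised in PBS pH 7.4 with 1 mM MgCl2, and the crude extract was held at 1 mg/mL protein for a 30 min treatment with 10 μM compound. Aliquots were heated for 3 min over 48°C-58°C and pooled before NP-40 was added to 0.5% at 4°C. The supernatant from 21,000xg for 90 min was quantified by TMTpro 16plex LC-MS/MS with channel sums equalised. Values are reported from duplicates as log-two fold change in thermal stability relative to solvent controls.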

vorinostat = compound: O=C(CCCCCCC(=O)Nc1ccccc1)NO [vorinostat]
In short: as §1

silmitasertib = compound: O=C(O)c1ccc2c(c1)nc(Nc1cccc(Cl)c1)c1ccncc12 [silmitasertib]
In short: as §1

[2] = compound: O=C1NC(=O)C(c2cnc3ccccn23)=C1c1cn2c3c(cc(F)cc13)CN(C(=O)N1CCCCC1)CC2
In short: as §1

entospletinib = compound: c1cn2cc(-c3ccc4cn[nH]c4c3)nc(Nc3ccc(N4CCOCC4)cc3)c2n1 [entospletinib]
In short: as §1

Sequence of UniProt P46527 (P46527 whole entry, looked up): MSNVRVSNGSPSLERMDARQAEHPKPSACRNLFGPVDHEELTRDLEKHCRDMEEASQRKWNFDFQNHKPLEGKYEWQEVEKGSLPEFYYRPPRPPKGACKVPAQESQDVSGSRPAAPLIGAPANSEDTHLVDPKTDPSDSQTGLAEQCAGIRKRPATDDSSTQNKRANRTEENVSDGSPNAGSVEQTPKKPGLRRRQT
Sequence of UniProt Q12981 (Q12981 whole entry, looked up): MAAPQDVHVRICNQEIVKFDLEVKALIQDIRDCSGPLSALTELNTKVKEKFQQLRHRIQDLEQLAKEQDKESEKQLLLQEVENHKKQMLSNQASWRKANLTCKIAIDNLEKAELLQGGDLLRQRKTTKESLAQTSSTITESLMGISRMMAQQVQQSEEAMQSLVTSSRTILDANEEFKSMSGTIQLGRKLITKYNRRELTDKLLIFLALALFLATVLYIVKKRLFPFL
Sequence of UniProt Q00536 (Q00536 whole entry, looked up): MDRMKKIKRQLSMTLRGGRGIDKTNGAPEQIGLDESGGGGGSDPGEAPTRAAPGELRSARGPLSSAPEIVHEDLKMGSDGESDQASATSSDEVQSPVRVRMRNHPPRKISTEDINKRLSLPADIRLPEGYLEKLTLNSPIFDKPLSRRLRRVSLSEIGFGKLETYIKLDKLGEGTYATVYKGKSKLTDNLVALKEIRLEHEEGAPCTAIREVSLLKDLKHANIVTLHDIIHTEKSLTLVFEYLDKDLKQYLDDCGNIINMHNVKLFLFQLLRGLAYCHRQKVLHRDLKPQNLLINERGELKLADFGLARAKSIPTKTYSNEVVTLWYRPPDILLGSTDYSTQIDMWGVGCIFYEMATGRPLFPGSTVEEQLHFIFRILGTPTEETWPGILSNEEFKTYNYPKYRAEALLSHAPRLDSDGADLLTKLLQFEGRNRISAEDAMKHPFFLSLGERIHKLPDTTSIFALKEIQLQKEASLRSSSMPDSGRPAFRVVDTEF
Sequence of UniProt Q9Y6K0 (Q9Y6K0 whole entry, looked up): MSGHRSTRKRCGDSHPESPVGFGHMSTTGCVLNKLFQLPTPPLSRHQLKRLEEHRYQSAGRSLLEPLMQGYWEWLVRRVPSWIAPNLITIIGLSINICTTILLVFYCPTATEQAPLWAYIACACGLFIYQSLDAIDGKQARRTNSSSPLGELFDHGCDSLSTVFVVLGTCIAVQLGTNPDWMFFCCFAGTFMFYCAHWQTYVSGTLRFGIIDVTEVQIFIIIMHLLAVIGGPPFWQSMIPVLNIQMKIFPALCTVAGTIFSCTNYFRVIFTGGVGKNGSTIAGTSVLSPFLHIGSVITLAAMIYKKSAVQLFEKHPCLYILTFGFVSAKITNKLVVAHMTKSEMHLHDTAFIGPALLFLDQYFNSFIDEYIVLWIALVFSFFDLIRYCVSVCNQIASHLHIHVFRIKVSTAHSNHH
Sequence of UniProt O75794 (O75794 whole entry, looked up): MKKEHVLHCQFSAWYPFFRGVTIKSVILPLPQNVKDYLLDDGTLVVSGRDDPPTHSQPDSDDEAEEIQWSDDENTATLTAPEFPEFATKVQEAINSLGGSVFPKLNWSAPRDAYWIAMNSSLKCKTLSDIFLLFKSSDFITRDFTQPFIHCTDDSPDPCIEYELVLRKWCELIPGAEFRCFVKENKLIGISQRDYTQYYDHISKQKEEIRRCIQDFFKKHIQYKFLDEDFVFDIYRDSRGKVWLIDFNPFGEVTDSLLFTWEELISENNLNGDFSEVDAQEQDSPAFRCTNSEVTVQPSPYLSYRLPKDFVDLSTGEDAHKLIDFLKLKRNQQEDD
Sequence of UniProt P11274 (P11274 whole entry, looked up): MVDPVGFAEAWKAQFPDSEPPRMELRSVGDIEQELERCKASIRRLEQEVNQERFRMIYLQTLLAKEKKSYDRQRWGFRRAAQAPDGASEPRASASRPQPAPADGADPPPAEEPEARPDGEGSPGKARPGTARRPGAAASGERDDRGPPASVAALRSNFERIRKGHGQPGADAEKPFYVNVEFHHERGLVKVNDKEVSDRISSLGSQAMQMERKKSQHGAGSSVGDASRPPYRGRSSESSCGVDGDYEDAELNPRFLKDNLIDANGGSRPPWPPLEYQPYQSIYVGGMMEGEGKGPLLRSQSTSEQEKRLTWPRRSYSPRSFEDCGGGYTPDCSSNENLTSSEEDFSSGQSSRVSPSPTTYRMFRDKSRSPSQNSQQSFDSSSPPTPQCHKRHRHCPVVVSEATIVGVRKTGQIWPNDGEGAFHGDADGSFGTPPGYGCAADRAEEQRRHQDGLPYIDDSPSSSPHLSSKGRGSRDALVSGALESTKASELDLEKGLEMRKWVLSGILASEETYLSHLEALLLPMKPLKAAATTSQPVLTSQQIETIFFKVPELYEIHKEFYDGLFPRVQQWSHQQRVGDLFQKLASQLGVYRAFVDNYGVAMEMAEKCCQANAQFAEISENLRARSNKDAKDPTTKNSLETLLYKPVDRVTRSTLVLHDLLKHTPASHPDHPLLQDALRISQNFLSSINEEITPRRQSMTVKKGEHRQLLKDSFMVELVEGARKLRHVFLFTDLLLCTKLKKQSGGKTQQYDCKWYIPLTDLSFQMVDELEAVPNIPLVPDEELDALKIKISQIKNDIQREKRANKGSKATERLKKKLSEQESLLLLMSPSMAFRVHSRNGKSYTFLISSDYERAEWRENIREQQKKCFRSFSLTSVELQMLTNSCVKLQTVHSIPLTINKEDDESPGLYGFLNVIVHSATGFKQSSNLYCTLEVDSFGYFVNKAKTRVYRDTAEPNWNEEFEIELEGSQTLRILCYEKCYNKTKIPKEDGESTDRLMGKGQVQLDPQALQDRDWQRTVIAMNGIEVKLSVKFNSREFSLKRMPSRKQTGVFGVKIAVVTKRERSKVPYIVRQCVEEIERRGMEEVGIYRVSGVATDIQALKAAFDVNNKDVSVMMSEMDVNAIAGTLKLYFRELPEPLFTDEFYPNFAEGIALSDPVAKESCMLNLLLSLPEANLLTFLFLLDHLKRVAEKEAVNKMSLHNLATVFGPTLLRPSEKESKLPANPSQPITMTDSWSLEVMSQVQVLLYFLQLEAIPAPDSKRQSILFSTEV
Sequence of UniProt Q9Y2V2 (Q9Y2V2 whole entry, looked up): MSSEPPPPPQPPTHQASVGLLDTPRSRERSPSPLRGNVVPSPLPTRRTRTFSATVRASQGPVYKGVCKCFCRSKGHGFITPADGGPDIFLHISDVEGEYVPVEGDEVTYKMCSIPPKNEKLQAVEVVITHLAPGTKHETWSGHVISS
Sequence of UniProt Q8TDI0 (Q8TDI0 whole entry, looked up): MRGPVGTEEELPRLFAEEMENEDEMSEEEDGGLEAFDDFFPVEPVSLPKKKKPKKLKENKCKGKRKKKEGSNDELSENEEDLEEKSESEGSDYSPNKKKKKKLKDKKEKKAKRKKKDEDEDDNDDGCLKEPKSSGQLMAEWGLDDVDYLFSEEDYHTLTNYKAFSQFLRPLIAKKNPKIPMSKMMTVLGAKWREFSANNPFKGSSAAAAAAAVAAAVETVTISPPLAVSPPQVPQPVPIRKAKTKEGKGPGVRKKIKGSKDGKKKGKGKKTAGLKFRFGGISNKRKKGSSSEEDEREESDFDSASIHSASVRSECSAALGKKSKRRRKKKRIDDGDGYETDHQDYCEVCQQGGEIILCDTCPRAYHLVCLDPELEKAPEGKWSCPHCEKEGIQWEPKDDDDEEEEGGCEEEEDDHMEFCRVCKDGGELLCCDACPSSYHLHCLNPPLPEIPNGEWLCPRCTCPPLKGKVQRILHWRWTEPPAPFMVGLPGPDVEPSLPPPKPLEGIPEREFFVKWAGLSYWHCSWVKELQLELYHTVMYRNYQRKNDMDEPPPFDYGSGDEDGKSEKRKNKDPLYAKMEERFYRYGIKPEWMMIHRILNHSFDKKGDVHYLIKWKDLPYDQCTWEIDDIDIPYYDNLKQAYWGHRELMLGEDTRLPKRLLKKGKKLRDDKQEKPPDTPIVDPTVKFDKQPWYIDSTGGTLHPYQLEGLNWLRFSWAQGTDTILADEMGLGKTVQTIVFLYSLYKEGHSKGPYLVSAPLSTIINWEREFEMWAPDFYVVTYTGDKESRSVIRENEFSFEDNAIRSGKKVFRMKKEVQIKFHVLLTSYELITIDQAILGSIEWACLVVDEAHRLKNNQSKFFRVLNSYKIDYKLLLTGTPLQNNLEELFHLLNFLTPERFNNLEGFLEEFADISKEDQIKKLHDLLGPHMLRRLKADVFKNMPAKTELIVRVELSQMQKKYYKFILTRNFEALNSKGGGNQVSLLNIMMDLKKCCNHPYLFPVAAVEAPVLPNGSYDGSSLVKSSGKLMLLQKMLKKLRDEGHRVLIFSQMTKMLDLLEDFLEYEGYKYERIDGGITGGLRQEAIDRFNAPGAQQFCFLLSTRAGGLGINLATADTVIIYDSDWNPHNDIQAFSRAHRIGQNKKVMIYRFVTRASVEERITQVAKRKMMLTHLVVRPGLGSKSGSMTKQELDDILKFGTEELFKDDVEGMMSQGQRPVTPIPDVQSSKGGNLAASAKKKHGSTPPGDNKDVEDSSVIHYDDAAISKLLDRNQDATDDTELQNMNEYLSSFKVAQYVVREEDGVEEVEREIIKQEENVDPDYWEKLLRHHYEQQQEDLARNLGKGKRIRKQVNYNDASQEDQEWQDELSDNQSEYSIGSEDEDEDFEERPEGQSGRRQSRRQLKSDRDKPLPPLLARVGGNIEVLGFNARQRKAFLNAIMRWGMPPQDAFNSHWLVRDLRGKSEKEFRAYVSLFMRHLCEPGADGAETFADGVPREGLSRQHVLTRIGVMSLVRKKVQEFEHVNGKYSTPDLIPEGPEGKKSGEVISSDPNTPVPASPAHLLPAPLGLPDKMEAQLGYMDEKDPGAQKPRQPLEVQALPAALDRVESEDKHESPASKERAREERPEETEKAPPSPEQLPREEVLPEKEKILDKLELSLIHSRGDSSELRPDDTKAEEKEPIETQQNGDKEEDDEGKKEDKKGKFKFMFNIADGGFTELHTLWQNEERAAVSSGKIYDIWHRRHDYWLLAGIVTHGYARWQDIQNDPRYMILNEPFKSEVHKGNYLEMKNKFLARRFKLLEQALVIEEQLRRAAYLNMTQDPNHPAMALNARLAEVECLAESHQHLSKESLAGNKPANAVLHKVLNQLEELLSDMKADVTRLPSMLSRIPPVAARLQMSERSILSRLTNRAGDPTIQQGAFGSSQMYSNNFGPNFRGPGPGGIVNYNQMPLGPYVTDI

Row | Target | log2 fold change [1] | log2 fold change (vorinostat) | log2 fold change (silmitasertib) | log2 fold change [2] | log2 fold change (entospletinib)
1 | CDK16 isoform 2 (UniProt Q00536) | 0.006 (inactive) | 0.055 (inactive) | 0.446 (active) | 0.603 (active) | -0.05 (inactive)
2 | CELF2 isoform 3 (UniProt O95319) | 0.036 (inactive) | -0.028 (inactive) | -0.012 (inactive) | -0.041 (inactive) | 0.033 (inactive)
3 | CDC123 (UniProt O75794) | -0.064 (inactive) | -0.019 (inactive) | 0.015 (inactive) | -0.032 (inactive) | 0.043 (inactive)
4 | BRD2 isoform 2 (UniProt P25440) | 0.048 (inactive) | 0.107 (inactive) | 0.074 (inactive) | 0.051 (inactive) | 0.021 (inactive)
5 | CHD5 (UniProt Q8TDI0) | 0.059 (inactive) | -0.261 (active) | 0.007 (inactive) | 0.042 (inactive) | 0.025 (inactive)
6 | ATAD3B (UniProt Q5T9A4) | -0.128 (inactive) | 0.132 (inactive) | 0.015 (inactive) | -0.057 (inactive) | 0.012 (inactive)
7 | CARHSP1 (UniProt Q9Y2V2) | 0.045 (inactive) | 0.052 (inactive) | -0.006 (inactive) | 0.056 (inactive) | -0.049 (inactive)
8 | C5orf51 (UniProt A6NDU8) | 0.042 (inactive) | -0.501 (active) | 0.036 (inactive) | -0.003 (inactive) | 0.015 (inactive)
9 | BCR (UniProt P11274) | 0.012 (inactive) | -0.267 (active) | 0.005 (inactive) | 0.001 (inactive) | -0.009 (inactive)
10 | CDKN1B (UniProt P46527) | 0.062 (inactive) | -0.011 (inactive) | 0.048 (inactive) | -0.067 (inactive) | -0.028 (inactive)
11 | BNIP1 (UniProt Q12981) | -0.013 (inactive) | -0.049 (inactive) | 0.066 (inactive) | -0.026 (inactive) | -0.051 (inactive)
12 | ATR (UniProt Q13535) | 0.044 (inactive) | -0.131 (inactive) | 0.509 (active) | -0.01 (inactive) | 0.046 (inactive)
13 | CEPT1 (UniProt Q9Y6K0) | -0.037 (inactive) | 0.103 (inactive) | -0.016 (inactive) | 0.029 (inactive) | -0.016 (inactive)
